# Test results published in article PMC5540273 (PLoS ONE, 2017).
# Where “and” joins values, the source holds several entries; their conditions need not be identical. Equal values may be shown once. Read-outs that look alike come from different tables or passages of the source.
# Tests used:
# [1] = test system: TSSK3; conditions: concentration: 1 μM, replicates: in singlicate, n = 1
# [2] = test system: TTK; conditions: concentration: 1 μM, replicates: in singlicate; n = 1
# [3] = test system: TXK; conditions: concentration: 1 μM, replicates: in singlicate, n = 1
# [4] = test system: TYK2(JH1domain-catalytic); conditions: concentration: 1 μM, replicates: in singlicate, n = 1
# [5] = test system: TYK2(JH2domain-pseudokinase); conditions: concentration: 1 μM, replicates: in singlicate, n = 1
# [6] = test system: TYRO3; conditions: concentration: 1 μM, replicates: in singlicate, n = 1
# [7] = test system: ULK1; conditions: concentration: 1 μM, replicates: in singlicate, n = 1
# [8] = test system: ULK2; conditions: concentration: 1 μM, replicates: in singlicate; n = 1
# [9] = test system: ULK3; conditions: concentration: 1 μM, replicates: in singlicate, n = 1
# [10] = test system: T1, VEGFR2; conditions: concentration: 1 μM, replicates: in singlicate, n = 1
# T1 construct: gene KDR
# [11] = test system: T2, VPS34; conditions: concentration: 1 μM, replicates: in singlicate, n = 1
# T2 construct: gene PIK3C3
# [12] = test system: VRK2; conditions: concentration: 1 μM, replicates: in singlicate, n = 1
# [13] = test system: WEE1; conditions: concentration: 1 μM, replicates: in singlicate, n = 1
# [14] = test system: WEE2; conditions: concentration: 1 μM, replicates: in singlicate; n = 1
# [15] = test system: WNK1; conditions: concentration: 1 μM, replicates: in singlicate, n = 1
# [16] = test system: WNK2; conditions: concentration: 1 μM, replicates: in singlicate, n = 1
# [17] = test system: WNK3; conditions: concentration: 1 μM, replicates: in singlicate, n = 1
# [18] = test system: WNK4; conditions: concentration: 1 μM, replicates: in singlicate, n = 1
# [19] = test system: T3, YANK1; conditions: concentration: 1 μM, replicates: in singlicate, n = 1
# T3 construct: gene STK32A
# [20] = test system: T4, YANK2; conditions: concentration: 1 μM, replicates: in singlicate, n = 1
# T4 construct: gene STK32B
# 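Also: KINOMEscan kinase panel screen.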
structure (smiles),measurement,setting,value
CC(C)(CN)c1nc(-c2ccc(Cl)c(O)c2)c(-c2ccncc2)[nH]1.O=C(O)C(F)(F)F [SB-477794],%Inh,[1]; 1 µM,6% and 16%
same,%Inh,[2],0%
same,%Inh,[3]; 1 µM,100% and 96.2%
same,%Inh,[4]; 1 µM,59% and 16%
same,%Inh,[5]; 1 µM,73% and 41%
same,%Inh,[6]; 1 µM,12% and 34%
same,%Inh,[7]; 1 µM,19% and 0%
same,%Inh,[8],0%
same,%Inh,[9]; 1 µM,16% and 2%
same,%Inh,[10]; 1 µM,86% and 83%
same,%Inh,[11]; 1 µM,0% and 48%
same,%Inh,[12]; 1 µM,41% and 42%
same,%Inh,[13]; 1 µM,8% and 7%
same,%Inh,[14],0%
same,%Inh,[15]; 1 µM,16% and 0%
same,%Inh,[16]; 1 µM,1% and 9%
same,%Inh,[17]; 1 µM,52% and 39%
same,%Inh,[18]; 1 µM,47% and 49%
same,%Inh,[19]; 1 µM,95.3% and 93.8%
same,%Inh,[20]; 1 µM,93.6% and 94%
Cc1ccc(C(=O)NCC(N)=O)cc1-n1c(C)cc(OCc2ccc(F)cc2F)c(Br)c1=O,%Inh,[1],0%
same,%Inh,[2],35%
same,%Inh,[3],21%
same,%Inh,[4],0%
same,%Inh,[5],0%
same,%Inh,[6],3%
same,%Inh,[7],0%
same,%Inh,[8],0%
same,%Inh,[9],2%
same,%Inh,[10],0%
same,%Inh,[11],0%
same,%Inh,[12],0%
same,%Inh,[13],3%
same,%Inh,[14],17%
same,%Inh,[15],0%
same,%Inh,[16],5%
same,%Inh,[17],0%
same,%Inh,[18],0%
same,%Inh,[19],0%
same,%Inh,[20],10%
Fc1ccc(-c2nn3c(OCC(F)(F)F)cccc3c2-c2ccncc2)cc1 [GW514784],%Inh,[1],5%
same,%Inh,[2],0%
same,%Inh,[3],18%
same,%Inh,[4],10%
same,%Inh,[5],36%
same,%Inh,[6],0%
same,%Inh,[7],8%
same,%Inh,[8],0%
same,%Inh,[9],9%
same,%Inh,[10],0%
same,%Inh,[11],2%
same,%Inh,[12],33%
same,%Inh,[13],10%
same,%Inh,[14],0%
same,%Inh,[15],14%
same,%Inh,[16],0%
same,%Inh,[17],27%
same,%Inh,[18],38%
same,%Inh,[19],30%
same,%Inh,[20],24%
CN(C1=C(c2ccccc2)C(=O)NC1=O)c1ccccc1 [SB-334860],%Inh,[1],15%
same,%Inh,[2],0%
same,%Inh,[3],83%
same,%Inh,[4],0%
same,%Inh,[5],0%
same,%Inh,[6],0%
same,%Inh,[7],5%
same,%Inh,[8],8%
same,%Inh,[9],6%
same,%Inh,[10],12%
same,%Inh,[11],0%
same,%Inh,[12],8%
same,%Inh,[13],13%
same,%Inh,[14],0%
same,%Inh,[15],8%
same,%Inh,[16],28%
same,%Inh,[17],17%
same,%Inh,[18],1%
same,%Inh,[19],0%
same,%Inh,[20],15%
Nc1nccc(-c2c(-c3ccc(F)cc3)ncn2C2CCN(CC(F)(F)F)CC2)n1 [SB-236560],%Inh,[1],67%
same,%Inh,[2],0%
same,%Inh,[3],0%
same,%Inh,[4],14%
same,%Inh,[5],82%
same,%Inh,[6],0%
same,%Inh,[7],0%
same,%Inh,[8],30%
same,%Inh,[9],10%
same,%Inh,[10],0%
same,%Inh,[11],58%
same,%Inh,[12],31%
same,%Inh,[13],0%
same,%Inh,[14],0%
same,%Inh,[15],0%
same,%Inh,[16],17%
same,%Inh,[17],35%
same,%Inh,[18],0%
same,%Inh,[19],22%
same,%Inh,[20],0%
